Laboratory results published in the supplement of paper PMC4683952.
Structures can show the parent of a compound that is named as a salt. Screen size: about 1,200 compounds; about 50 (4%) showed activity. Rule as the data show it: all actives reach 1.3 or more but so do some inactives. Only a selection was taken, and actives are over-represented in it overall.

Tested on: Lgr5 (MarsCy1-Lgr5-EGFP, U2OS)
Experiment: cell-surface Lgr5 expression (SCi1 fluorescence, background-subtracted) relative to WT DMSO (fold of DMSO control); higher = more Lgr5 at the plasma membrane, active = hit call of the paper
Details: U2OS MarsCy1-Lgr5-EGFP stable; treatment time: overnight; 16 µM; library: Johns Hopkins Clinical Compound Library

SMILES | cell-surface Lgr5 expression
O=P([O-])([O-])[O-].O=P([O-])([O-])[O-].[Ca+2].[Ca+2].[Ca+2] [Calcium phosphate tribasic] | 0.836 (inactive)
CC1=CC(=C(c2ccc(N)cc2)c2ccc(N)cc2)C=CC1=N [Basic fuchsin hydrochloride] | 1.12 (inactive)
CC1(C)S[C@@H]2[C@H](NC(=O)COc3ccccc3)C(=O)N2[C@H]1C(=O)O [Penicillin V (phenoxymethyl penicillinic acid)] | 1.08 (inactive)
CC1(C)S[C@@H]2[C@H](NC(=O)COc3ccccc3)C(=O)N2[C@H]1C(=O)O | 0.694 (inactive)
NC[C@H]1O[C@H](O[C@H]2[C@H](O)[C@@H](O[C@H]3O[C@H](CO)[C@@H](O)[C@H](N)[C@H]3O)[C@H](N)C[C@@H]2N)[C@H](N)[C@@H](O)[C@@H]1O [Kanamycin B sulfate salt] | 0.875 (inactive)
CCNC(=O)CCC/C=C\C[C@@H]1[C@@H](/C=C/[C@@H](O)CCc2ccccc2)[C@H](O)C[C@@H]1O [Bimatoprost] | 1.06 (inactive)
C=C1c2c(Cl)ccc(O)c2C(O)=C2C(=O)[C@]3(O)C(O)=C(C(N)=O)C(=O)[C@@H](N(C)C)[C@@H]3[C@@H](O)[C@H]12.O=C(O)c1cc(S(=O)(=O)O)ccc1O [Meclocycline sulfosalicylate salt] | 0.705 (inactive)
Cc1scc2c1N(C(=O)CN1CCN(C)CC1)c1ccccc1NC2=O [Telenzepine] | 1.3 (active)
O=C([O-])CC(O)(CC(=O)[O-])C(=O)[O-].[Li+].[Li+].[Li+] [Tri-lithium citrate] | 1.06 (inactive)
Cc1cc(O)c(C(=O)N[C@@H](C(=O)N[C@@H]2C(=O)N3C(C(=O)O)=C(CSc4nnnn4C)CS[C@H]23)c2ccc(O)cc2)cn1 [Cefpiramide] | 0.869 (inactive)
CCSc1ccc2c(c1)N(CCCN1CCN(C)CC1)c1ccccc1S2 [Thiethylperazine malate] | 1.12 (inactive)
Cc1cc2c(OCC(CNC(C)(C)C)OC(=O)c3ccccc3)cccc2[nH]1 (centres undefined) [Bopindolol Maleate] | 1.3 (inactive)
C[n+]1c2cc(N)ccc2cc2ccc(N)cc21.Nc1ccc2cc3ccc(N)cc3nc2c1 [Acriflavine hydrochloride] | 1.44 (inactive)
CO[C@@H]1[C@@H](O[C@@H]2O[C@H](C)[C@@H](O[C@H]3C[C@@](C)(O)[C@@H](OC(=O)CC(C)C)[C@H](C)O3)[C@H](N(C)C)[C@H]2O)[C@@H](CC=O)C[C@@H](C)[C@@H](O)/C=C/C=C/C[C@@H](C)OC(=O)C[C@H]1OC(C)=O [Josamycin] | 1.1 (inactive)
